This is an account of results in ChEMBL document CHEMBL1961873, “Compounds: GSK PKIS; Assays: Nanosyn kinase panel” (2012).

The target in assay [1] is Fibroblast growth factor receptor 4 (Homo sapiens) (UniProt P22455). To be noted: at 1 µM.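 Further: reported figure is the averaged percent inhibition of FGFR4, from the GSK PKIS kinase screening panel.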
The target of assay [2] is Tyrosine-protein kinase Fgr (Homo sapiens) (UniProt P09769). As to conditions: at 0.1 µM.
The target is the same in assay [3]. As to conditions: at 1 µM.
Assay [4] addresses Vascular endothelial growth factor receptor 1 (Homo sapiens) (UniProt P17948). As to conditions: at 0.1 µM.
The target is the same in assay [5]. As to conditions: at 1 µM.
The target in assay [6] is Receptor-type tyrosine-protein kinase FLT3 (Homo sapiens) (UniProt P36888). As to conditions: at 0.1 µM.
Assay [7] has the same target. To be noted: at 1 µM.
The subject of assay [8] is T1, Receptor-type tyrosine-protein kinase FLT3 (Homo sapiens), P36888 [D835Y].
T1 sequence (whole entry): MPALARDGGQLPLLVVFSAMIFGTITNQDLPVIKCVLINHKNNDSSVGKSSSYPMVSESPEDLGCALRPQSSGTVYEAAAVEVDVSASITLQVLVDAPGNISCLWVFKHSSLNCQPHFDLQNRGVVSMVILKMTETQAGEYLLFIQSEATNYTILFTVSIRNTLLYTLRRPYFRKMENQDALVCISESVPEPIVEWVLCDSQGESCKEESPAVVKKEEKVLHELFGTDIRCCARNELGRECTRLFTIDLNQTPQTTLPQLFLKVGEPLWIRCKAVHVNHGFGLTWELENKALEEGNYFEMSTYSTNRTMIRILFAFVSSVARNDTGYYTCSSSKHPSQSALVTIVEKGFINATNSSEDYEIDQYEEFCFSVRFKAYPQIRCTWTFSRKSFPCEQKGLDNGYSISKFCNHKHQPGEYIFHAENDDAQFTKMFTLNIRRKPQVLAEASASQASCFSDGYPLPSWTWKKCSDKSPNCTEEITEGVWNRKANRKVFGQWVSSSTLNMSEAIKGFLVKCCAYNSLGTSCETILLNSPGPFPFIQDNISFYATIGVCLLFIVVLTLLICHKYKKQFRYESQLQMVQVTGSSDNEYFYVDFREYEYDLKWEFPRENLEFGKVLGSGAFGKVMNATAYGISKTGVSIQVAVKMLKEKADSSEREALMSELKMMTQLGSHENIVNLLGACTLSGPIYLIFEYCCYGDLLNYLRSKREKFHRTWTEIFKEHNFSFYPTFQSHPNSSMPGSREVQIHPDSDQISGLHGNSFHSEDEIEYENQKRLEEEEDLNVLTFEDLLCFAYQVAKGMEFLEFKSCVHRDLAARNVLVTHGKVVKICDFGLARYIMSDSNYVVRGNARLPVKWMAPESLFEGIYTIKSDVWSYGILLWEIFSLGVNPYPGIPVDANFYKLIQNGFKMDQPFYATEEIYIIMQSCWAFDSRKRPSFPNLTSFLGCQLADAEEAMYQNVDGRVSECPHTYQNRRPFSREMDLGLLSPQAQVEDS
To be noted: at 0.1 µM.

Assay [9] concerns the target Non-receptor tyrosine-protein kinase TYK2 (Homo sapiens) (UniProt P29597). To be noted: at 1 µM.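 Further: values are mean percent inhibition of TYK2 kinase.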
The target of assay [10] is T2, Tyrosine-protein kinase receptor TYRO3 (Homo sapiens) (UniProt Q06418).
T2 sequence (whole entry): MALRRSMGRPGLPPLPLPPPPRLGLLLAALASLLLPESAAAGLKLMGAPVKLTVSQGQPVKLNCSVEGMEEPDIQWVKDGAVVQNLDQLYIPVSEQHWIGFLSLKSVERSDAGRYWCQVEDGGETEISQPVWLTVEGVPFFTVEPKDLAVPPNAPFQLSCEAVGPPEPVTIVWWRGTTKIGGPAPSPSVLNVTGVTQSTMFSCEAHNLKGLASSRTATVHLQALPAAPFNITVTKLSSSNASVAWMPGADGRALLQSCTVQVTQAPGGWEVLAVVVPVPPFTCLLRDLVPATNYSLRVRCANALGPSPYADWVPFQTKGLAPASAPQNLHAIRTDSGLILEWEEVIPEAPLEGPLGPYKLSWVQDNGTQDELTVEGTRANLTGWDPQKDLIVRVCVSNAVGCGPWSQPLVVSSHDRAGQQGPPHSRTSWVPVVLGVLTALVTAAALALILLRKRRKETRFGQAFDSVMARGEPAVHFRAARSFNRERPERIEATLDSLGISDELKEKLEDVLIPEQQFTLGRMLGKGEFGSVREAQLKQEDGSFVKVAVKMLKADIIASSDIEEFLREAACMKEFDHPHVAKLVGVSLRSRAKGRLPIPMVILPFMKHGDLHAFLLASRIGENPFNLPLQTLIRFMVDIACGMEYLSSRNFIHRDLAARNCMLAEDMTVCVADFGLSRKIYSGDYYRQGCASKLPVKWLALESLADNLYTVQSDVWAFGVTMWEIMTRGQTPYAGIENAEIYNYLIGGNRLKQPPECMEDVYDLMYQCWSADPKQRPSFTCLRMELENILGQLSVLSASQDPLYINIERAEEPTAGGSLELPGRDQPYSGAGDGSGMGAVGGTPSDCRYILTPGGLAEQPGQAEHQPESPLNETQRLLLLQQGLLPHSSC
To be noted: at 0.1 µM.

The target in assay [11] is T2, Tyrosine-protein kinase receptor TYRO3 (Homo sapiens). As to conditions: at 1 µM.
Assay [12] concerns the target Tyrosine-protein kinase Yes (Homo sapiens) (UniProt P07947). As to conditions: at 0.1 µM.
The target is the same in assay [13]. As to conditions: at 1 µM.
The target in assay [14] is T3, Tyrosine-protein kinase ZAP-70 (Homo sapiens) (UniProt P43403).
T3 sequence (whole entry): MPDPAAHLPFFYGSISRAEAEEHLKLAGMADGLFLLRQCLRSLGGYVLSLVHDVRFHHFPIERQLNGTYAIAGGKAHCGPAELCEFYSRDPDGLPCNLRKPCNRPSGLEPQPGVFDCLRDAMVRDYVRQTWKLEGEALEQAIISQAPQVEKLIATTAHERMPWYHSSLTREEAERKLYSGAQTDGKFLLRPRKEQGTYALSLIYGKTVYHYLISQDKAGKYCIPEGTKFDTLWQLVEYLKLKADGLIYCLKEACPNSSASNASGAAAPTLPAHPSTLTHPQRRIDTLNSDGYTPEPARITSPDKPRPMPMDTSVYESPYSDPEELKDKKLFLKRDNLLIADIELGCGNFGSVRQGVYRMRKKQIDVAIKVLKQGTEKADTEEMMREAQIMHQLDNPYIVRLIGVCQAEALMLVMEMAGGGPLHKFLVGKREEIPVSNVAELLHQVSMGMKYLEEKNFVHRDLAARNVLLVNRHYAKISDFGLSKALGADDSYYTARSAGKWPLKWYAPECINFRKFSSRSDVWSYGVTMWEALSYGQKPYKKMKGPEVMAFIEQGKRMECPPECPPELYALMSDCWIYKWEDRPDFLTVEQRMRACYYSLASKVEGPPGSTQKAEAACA
As to conditions: at 0.1 µM.

Assay [15] concerns the target T3, Tyrosine-protein kinase ZAP-70 (Homo sapiens). To be noted: at 1 µM.
Assay [16] addresses Serine/threonine-protein kinase B-raf (Homo sapiens) (UniProt P15056). To be noted: at 0.1 µM.
Assay [17] has the same target. To be noted: at 1 µM.
Assay [18] deals with Serine/threonine-protein kinase B-raf (Homo sapiens), P15056 [V600E]. To be noted: at 0.1 µM.
Chain of Serine/threonine-protein kinase B-raf (Homo sapiens), P15056 [V600E] (P15056 whole entry V600E): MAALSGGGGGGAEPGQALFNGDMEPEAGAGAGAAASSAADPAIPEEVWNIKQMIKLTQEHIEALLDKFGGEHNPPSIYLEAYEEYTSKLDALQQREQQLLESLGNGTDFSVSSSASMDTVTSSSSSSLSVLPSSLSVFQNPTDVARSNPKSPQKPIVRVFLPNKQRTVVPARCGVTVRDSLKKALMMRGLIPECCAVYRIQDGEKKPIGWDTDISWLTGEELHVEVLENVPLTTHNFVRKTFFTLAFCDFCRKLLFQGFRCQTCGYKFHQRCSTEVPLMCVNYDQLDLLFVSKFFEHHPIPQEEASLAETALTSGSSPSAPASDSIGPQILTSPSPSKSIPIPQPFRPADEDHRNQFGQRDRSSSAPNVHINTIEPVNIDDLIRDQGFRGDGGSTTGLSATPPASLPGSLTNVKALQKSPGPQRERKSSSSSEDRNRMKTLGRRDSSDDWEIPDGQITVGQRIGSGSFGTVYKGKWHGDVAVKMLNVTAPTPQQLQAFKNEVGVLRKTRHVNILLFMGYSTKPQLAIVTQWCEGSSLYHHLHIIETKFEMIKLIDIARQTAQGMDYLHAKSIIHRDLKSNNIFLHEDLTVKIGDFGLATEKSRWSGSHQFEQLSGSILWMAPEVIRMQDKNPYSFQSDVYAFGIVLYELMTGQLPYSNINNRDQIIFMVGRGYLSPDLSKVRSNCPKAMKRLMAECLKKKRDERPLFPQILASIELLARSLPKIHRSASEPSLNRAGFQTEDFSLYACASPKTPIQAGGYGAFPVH
Assay [19] has the same test system. As to conditions: at 1 µM.
Assay [20] has as its target RAF proto-oncogene serine/threonine-protein kinase (Homo sapiens) (UniProt P04049). To be noted: at 0.1 µM.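 Further: values are mean CRAF kinase inhibition from profiling of the GSK Published Kinase Inhibitor Set.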

Chain of RAF proto-oncogene serine/threonine-protein kinase (Homo sapiens) (P04049 whole entry): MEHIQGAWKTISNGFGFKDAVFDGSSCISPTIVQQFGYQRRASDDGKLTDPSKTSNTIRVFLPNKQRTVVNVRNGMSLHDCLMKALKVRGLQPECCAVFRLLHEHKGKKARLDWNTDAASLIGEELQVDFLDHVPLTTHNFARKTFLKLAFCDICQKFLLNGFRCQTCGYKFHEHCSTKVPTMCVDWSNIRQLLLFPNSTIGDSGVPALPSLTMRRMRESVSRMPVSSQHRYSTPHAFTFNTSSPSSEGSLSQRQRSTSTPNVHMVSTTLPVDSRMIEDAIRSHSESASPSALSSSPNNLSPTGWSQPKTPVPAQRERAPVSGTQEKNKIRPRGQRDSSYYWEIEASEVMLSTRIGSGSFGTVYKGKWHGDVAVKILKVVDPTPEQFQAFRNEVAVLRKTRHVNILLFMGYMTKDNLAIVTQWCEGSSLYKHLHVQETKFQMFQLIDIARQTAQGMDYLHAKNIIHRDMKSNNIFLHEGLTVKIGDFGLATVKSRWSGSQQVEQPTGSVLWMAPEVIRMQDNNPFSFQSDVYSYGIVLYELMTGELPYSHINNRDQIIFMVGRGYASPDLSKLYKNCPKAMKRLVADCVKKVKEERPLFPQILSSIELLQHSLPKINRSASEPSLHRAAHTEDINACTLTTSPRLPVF
Chain of Tyrosine-protein kinase Fgr (Homo sapiens) (P09769 2-529 limits assumed): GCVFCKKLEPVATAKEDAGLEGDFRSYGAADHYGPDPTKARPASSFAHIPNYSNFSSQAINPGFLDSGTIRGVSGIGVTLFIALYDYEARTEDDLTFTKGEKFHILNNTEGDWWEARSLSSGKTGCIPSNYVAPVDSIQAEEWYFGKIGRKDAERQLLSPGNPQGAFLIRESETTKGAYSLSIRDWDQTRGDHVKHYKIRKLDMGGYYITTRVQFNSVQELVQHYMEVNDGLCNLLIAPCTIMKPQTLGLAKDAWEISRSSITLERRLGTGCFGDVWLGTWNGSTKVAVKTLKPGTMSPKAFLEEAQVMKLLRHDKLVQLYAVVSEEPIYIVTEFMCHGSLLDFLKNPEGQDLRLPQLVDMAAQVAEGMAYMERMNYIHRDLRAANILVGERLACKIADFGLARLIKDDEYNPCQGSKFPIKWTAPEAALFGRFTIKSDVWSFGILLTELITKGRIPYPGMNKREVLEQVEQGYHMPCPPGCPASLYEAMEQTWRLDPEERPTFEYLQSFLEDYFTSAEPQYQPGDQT
Chain of Fibroblast growth factor receptor 4 (Homo sapiens) (P22455 22-802 limits assumed): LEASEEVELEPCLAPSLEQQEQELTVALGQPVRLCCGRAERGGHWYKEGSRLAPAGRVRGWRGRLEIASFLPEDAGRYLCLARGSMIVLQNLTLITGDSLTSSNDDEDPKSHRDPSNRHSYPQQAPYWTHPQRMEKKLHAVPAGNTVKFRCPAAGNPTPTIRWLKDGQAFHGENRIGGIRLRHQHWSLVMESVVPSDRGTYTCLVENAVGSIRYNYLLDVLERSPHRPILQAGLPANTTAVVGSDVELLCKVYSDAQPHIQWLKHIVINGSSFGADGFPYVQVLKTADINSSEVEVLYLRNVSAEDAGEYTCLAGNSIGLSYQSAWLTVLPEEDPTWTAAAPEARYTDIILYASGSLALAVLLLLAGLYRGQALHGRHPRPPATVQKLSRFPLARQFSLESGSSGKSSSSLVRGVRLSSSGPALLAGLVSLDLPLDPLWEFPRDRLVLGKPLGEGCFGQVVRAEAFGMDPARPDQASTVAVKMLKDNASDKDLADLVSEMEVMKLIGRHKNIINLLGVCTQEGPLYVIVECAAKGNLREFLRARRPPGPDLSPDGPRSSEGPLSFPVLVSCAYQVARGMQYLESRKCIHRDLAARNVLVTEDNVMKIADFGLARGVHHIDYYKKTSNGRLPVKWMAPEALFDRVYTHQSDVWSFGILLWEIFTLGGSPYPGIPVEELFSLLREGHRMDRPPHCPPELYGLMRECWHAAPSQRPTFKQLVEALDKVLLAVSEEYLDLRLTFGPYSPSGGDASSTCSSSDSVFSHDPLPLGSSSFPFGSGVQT
Chain of Non-receptor tyrosine-protein kinase TYK2 (Homo sapiens) (P29597 whole entry): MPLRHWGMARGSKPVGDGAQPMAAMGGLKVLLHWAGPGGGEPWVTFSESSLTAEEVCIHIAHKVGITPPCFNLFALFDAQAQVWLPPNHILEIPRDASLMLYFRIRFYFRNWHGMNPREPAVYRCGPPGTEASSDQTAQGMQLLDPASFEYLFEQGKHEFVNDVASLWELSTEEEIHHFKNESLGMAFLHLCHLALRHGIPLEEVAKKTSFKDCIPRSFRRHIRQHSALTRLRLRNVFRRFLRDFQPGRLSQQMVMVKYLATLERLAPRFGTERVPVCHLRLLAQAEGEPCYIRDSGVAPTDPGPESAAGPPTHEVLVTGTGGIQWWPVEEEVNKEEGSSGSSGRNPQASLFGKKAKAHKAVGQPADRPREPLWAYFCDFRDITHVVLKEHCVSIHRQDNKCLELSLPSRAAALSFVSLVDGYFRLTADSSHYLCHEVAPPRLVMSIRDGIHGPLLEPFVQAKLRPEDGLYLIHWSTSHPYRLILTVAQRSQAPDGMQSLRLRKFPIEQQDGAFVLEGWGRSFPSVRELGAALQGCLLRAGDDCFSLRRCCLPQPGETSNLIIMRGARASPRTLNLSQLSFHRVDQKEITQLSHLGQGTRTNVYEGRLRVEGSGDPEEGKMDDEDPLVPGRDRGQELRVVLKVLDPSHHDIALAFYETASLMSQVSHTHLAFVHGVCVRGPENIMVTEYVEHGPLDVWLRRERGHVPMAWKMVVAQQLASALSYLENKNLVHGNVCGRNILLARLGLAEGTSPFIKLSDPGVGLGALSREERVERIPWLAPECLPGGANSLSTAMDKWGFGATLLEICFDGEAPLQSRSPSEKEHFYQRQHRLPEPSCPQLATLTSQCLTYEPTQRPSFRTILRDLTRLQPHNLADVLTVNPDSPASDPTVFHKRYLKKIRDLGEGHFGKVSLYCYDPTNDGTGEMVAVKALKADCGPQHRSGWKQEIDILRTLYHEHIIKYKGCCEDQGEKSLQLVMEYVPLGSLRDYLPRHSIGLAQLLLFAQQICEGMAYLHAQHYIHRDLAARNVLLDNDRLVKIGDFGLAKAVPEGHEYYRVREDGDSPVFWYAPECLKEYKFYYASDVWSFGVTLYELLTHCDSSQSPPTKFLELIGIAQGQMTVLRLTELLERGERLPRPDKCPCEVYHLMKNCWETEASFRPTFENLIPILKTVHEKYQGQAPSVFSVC
Chain of Tyrosine-protein kinase Yes (Homo sapiens) (P07947 2-543 limits assumed): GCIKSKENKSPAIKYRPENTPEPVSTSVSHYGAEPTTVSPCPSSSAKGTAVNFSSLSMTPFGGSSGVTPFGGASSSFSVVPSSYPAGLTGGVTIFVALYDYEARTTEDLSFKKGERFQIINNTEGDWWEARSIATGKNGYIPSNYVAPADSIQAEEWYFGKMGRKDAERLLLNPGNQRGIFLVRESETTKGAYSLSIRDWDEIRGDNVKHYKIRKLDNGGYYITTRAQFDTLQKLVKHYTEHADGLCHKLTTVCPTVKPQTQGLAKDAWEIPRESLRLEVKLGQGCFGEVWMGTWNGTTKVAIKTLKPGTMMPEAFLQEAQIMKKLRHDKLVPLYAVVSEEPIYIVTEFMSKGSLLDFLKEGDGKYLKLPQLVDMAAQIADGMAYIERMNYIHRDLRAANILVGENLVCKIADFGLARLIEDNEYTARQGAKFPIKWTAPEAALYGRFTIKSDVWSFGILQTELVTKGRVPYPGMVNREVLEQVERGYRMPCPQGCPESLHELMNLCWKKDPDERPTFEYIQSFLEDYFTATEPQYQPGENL
Chain of Serine/threonine-protein kinase B-raf (Homo sapiens) (P15056 whole entry): as the sequence (P15056 whole entry V600E) above, with E600V counted along it

Turning to `CN(C)c1ccc2c(c1)/C(=C/Nc1ccc(S(N)(=O)=O)cc1)C(=O)N2`, the inhibition (as a rule, the relative decrease from the control value, in per cent) in [1] was determined as 3.82%; in assay [2], 2.49%; in [3], 16.7%; in [4], 1.02%; in [5], 12.6%; in assay [6], 3.53%. Moreover, the inhibition was 17.7% in [7]; 0.41% in assay [8]; 17.2% in [9]; 3.54% in [10]; 7.48% in [11]; 2.8% in assay [12]. For the same compound, the inhibition in assay [13] is 14.3%; in assay [14], 2.05%; in assay [15], 5.7%; in [16] it was 2.49%; in assay [17], 4.91%; in [18] it was 2.9%. The inhibition in assay [19] is 5%; in [20] it was 3.91%.
On to `COc1ccc(-c2ccc3c(NC(=O)C4CC4)n[nH]c3n2)cc1`, for which the inhibition in [1] is 0.39%; in assay [2], 3.05%; in assay [3], 6.74%; in assay [4], -0.58%; in assay [5], 0.09%; in assay [6], 0.61%. For the same compound, the inhibition in assay [7] was 3.42%; in assay [8], -3.58%; in [9], -0.42%; in assay [10], 2.92%; in assay [11] it was 21.7%; in [12], 2.13%. Besides, the inhibition in [13] was 8.75%; in assay [14], 0.8%; in assay [15], -3.24%; in [16], 3.14%; in assay [17], 2%; in assay [18], 3.73%. Besides, the results for the inhibition in assay [19] and in assay [20] were 1.97% and -1.88%, respectively.
For `C[C@@H](Oc1cc(-n2cnc3ccc(OCC4CCN(C)CC4)cc32)sc1C(N)=O)c1ccccc1Cl`, the inhibition in assay [1] is 4.52%; in assay [2] it was 2.78%; in assay [3], 13.7%; in assay [4] it was 1.38%; in assay [5], -0.37%; in assay [6], 6.77%. The inhibition is 16.1% in [7]; -8.99% in assay [8]; -4.49% in assay [9]; 2.99% in assay [10]; 6.74% in assay [11]; 2.66% in [12]. Moreover, the inhibition in assay [13] is 15.5%; in assay [14] it was 4.61%; in assay [15], 6.88%; in assay [16], 8.65%; in assay [17], 10.6%; in [18], 6.37%. Further, the inhibition in assay [19] is 5.47%; in assay [20] it was 3.88%.
Take `O=C(Nc1ccc(Oc2ccc3[nH]c(NC(=O)c4ccccc4)nc3c2)cc1)Nc1cc(C(F)(F)F)ccc1F`: the inhibition in assay [1] is 0.83%; in [2] it was 9.57%; in assay [3], 7.53%; in [4] it was 5.53%; in [5] it was 39.3%; in assay [6] it was 6.63%. Further, the inhibition in [7] was 53.4%; in assay [8] it was -0.18%; in [9], -0.97%; in [10], 2.33%; in assay [11], 16.8%; in assay [12], 1.01%. The inhibition was 7.23% in assay [13]; -1.74% in assay [14]; 1.65% in assay [15]; 4.48% in assay [16]; 33.4% in assay [17]; 5.24% in assay [18]. Moreover, the inhibition is 42.7% in [19] and -3.16% in [20].
With `COc1cc(Nc2ncc3c(C)nc(-c4cccc(C(F)(F)F)c4)n3n2)cc(OC)c1OC`, the inhibition in [1] is 0.75%; in [2], 7.22%; in assay [3], 14%; in [4] it was 2.19%; in [5] it was 5.18%; in assay [6], 6.14%. Further, the inhibition was 36.3% in assay [7]; 3.11% in assay [8]; -1.24% in assay [9]; 4.04% in [10]; 10.6% in assay [11]; 11.6% in assay [12]. Further, the inhibition in assay [13] worked out at 42.7%; in assay [14] it was 1.78%; in assay [15], 2.75%; in assay [16], 5.44%; in [17] it was 14.8%; in assay [18], 5.48%. Further, the inhibition in assay [19] was found to be 13.2%; in assay [20], 3.02%.
As to `COc1cccc(-n2cnc3c(N/N=C/c4ccncc4)ncnc32)c1`, the inhibition was -3.96% in assay [1]; 6.79% in assay [2]; 19% in assay [3]; -1.12% in [4]; 1.4% in [5]; 0.88% in [6]. For the same compound, the inhibition in [7] was 6.95%; in [8] it was 7.7%; in assay [9] it was 3.46%; in assay [10], 1.07%; in assay [11], 4.59%; in assay [12] it was 7.55%. Also, the inhibition was 36.4% in assay [13]; -2.42% in [14]; -3.33% in assay [15]; -0.31% in assay [16]; -1.09% in assay [17]; -0.89% in [18]. In addition, the inhibition is -0.68% in [19] and -3.41% in assay [20].
`Cc1ccc(C(=O)NC(C)C)cc1-c1ccc(C(=O)NCC2CC2)cc1`: the inhibition in [1] was 0.47%; in [2] it was -1.7%; in assay [3], -1.1%; in assay [4] it was 0.43%; in [5] it was -1.81%; in [6], -4.25%. Further, the inhibition is -1.66% in assay [7]; -1.15% in assay [8]; 2.94% in assay [9]; -2.22% in assay [10]; -0.5% in assay [11]; -0.21% in assay [12]. The inhibition in [13] was -0.56%; in assay [14] it was -5.65%; in assay [15] it was -1.41%; in [16], -3.13%; in assay [17], -5.03%; in assay [18] it was -4.24%. The inhibition is -2.75% in assay [19] and -1.46% in [20].
